FBW7 activator = activators of human E3 ligase FBW7; Q969H0; AlphaScreen FBW7–phospho-cyclin E peptide binding, activator screen; normalized activity (activation), % at 26.1 µM; hit rate 0.13% among 650,000; in the data active = normalized activity above about 1.9%;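 also: purified mutant Fbw7 with reduced substrate affinity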
Target sequence (Q969H0 whole entry, looked up): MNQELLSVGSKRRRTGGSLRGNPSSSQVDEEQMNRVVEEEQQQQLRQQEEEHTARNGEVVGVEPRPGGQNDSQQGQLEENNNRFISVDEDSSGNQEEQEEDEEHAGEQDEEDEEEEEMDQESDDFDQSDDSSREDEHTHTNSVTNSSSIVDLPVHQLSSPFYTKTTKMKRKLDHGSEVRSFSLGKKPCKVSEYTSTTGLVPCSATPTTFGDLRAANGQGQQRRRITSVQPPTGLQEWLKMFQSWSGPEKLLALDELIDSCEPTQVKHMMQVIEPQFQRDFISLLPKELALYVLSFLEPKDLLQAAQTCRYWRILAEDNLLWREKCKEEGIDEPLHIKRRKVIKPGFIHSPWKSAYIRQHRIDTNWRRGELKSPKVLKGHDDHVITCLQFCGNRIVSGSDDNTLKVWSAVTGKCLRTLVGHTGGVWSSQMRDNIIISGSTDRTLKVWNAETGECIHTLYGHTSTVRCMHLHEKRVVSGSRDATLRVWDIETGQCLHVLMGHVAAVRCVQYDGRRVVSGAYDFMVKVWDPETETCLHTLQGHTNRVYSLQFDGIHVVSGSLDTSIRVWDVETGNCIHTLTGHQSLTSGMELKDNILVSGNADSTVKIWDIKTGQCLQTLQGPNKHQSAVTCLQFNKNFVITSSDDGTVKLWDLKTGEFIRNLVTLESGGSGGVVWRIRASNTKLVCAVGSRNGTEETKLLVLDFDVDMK
MITF inh = blocks human microphthalmia-associated transcription factor. O75030. AlphaScreen MITF homodimerization, bead proximity signal. inhibition, % at 2.6 µM. hit rate 0.91% among 650,000. AID 1259374; in the data active = inhibition above about 50%;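 also: 0% = vehicle wells with protein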
GPR151 ag = activates the human receptor GPR151. PathHunter beta-arrestin GPR151 cells, luminescence. Q8TDV0. activation, % at 11.2 µM. hit rate 1% among 650,000; in the data active = activation above about 4.9%;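 also: 0% = median of compound wells and 100% = cells with positive control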
TEAD-YAP block = TEAD-YAP interaction inhibition. HEK-TIYL cells, TEAD-Gal4/YAP UAS-luciferase luminescence. inhibition, % at 9.12 µM. hit rate 1.4% among 640,000; in the data active = inhibition above about 32%;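 also: 0% = median of test compound wells and 100% = reference inhibitor wells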
* = called active by the depositor; ! = a repeat was not active. An excerpt weighted towards active compounds, which were near 3.5% of everything screened.

SMILES | FBW7 activator | MITF inh | GPR151 ag | TEAD-YAP block
Cc1cccc(Cl)c1OCCOCCNC(C)(C)C | 0.5 | 43.7 | 0.0 | 7.1
N=C1SCC(=O)N1c1ncc(Cc2cccc(C(F)(F)F)c2)s1 | -0.2 | 9.7 | -2.2 | 23.3
c1ccc(-n2cnc3c(NCc4nc5ccccc5[nH]4)nc(Nc4ccncc4)nc32)cc1 | 0.0 | 9.3 | -2.4 | 72.6*
O=C(NCCc1ccccc1)c1ccc(OC2CCN(C(=O)c3cscn3)CC2)cc1 | -0.1 | 9.6 | 0.5 | 64.4*
COC(=O)c1c(OCc2ccccn2)cc(=O)n2c1CCN(C(=O)c1ccccc1C)CC2 | -0.3 | -15.3 | -1.0 | -1.5
CCn1cc(/C=C2/NC(=O)N(Cc3ccccc3F)C2=O)c2ccccc21 | 0.1 | -7.0 | 3.0 | 3.8
CCOc1ccc(NC(=O)c2cc3nc(-c4ccc(Cl)cc4)cc(C(F)(F)F)n3n2)cc1 | 0.0 | 10.8 | 2.2 | 5.9
CNCCCOc1ccc(C(C)(C)c2ccccc2)cc1 | -0.1 | 47.4 | 0.2 | -4.5
Cc1ccc2c(CSc3nc(N)cc(N)n3)cc(=O)oc2c1 | -0.2 | 8.1 | 1.2 | -10.3
COc1cc(/C=C2\NC(=S)NC2=O)cc(OC)c1O | 0.0 | 8.3 | 0.0 | -2.9
O=C(NC(=S)Nc1ccc(S(=O)(=O)N2CCCCC2)cc1)C1CCC1 | -0.2 | 4.4 | 2.3 | 4.9
COc1ccccc1CNc1ncnc2sc(C)cc12 | 0.1 | -0.2 | -0.9 | 32.4*
CCOc1ccccc1N=CC1=C(O)CC(c2ccccc2)CC1=O (centres undefined) | 2.0*! | 2.8 | 0.7 | 5.4
N#C/C(=C/c1cccc([N+](=O)[O-])c1)C(=O)Nc1ccc(O)cc1 | 0.9 | 0.7 | -0.8 | -7.6
COc1c(Cl)cc(C(=O)NN)cc1Cl | -0.1 | 5.6 | -0.7 | 56.2*
COc1ccc(C(=O)NCc2ccc(S(N)(=O)=O)cc2)cc1OC | 2.4* | 12.4 | 0.5 | -0.1
CCOC(=O)c1sc(NC(=O)CSc2nnc(CNC(=O)c3ccc(OC)cc3)n2Cc2ccccc2)c(C(=O)OCC)c1C | 0.1 | -8.7 | 0.7 | -4.0
Cc1noc(C)c1-c1nc(Nc2ccc(N3CCOCC3)cc2)c2ncn(Cc3ccc(C(F)(F)F)cc3)c2n1 | 0.7 | 9.2 | -1.0 | 32.4*
O=C(N/N=C/c1ccc([N+](=O)[O-])s1)c1ccc(F)cc1 | -0.2 | -6.7 | 1.3 | 45.0*
COc1ccc(-c2ccc(=O)n(CC(=O)Nc3cccc(C)c3C)n2)cc1 | -0.2 | 4.3 | -0.1 | -1.9
CCn1nc(-c2ccc(OC)cc2)nc2c(=O)n(C)c(=O)nc1-2 | -0.4 | 7.3 | -9.4 | 96.2*
CCCOC(=O)c1c(NC(=O)/C=C/C(=O)O)sc2c1CCCC2 | 0.0 | 5.4 | -0.8 | 37.2*
COc1ccccc1CNc1ccccc1F | 2.2* | -7.8 | -1.0 | 9.1
O=C(CN1C(=O)c2ccccc2S1(=O)=O)N1CCC2(CC1)OCCO2 | 0.0 | -3.8 | 0.0 | 2.5
CC1Cc2ccccc2N1S(=O)(=O)c1ccccc1F (centres undefined) | 0.0 | 4.0 | -1.5 | -0.5
SMILES | FBW7 activator | MITF inh | GPR151 ag | TEAD-YAP block
C=CCn1c(SC)nc(O)c(CC)c1=O | 1.9* | 8.9 | -0.5 | 1.5
OCCCNc1ccc2ncc(-c3ccccc3)n2n1 | -0.2 | 9.3 | 0.2 | 43.2*
COc1ccc(NS(=O)(=O)c2cc(NC(=O)CNC(C)=O)ccc2N2CCCC2)cc1 | -0.1 | -2.2 | -0.5 | 39.0*
CCSCCOC(=O)C1=C(C)NC2=C(C(=O)CCC2)C1c1ccc(Br)cc1 (centres undefined) | 2.0* | 5.3 | -1.7 | 6.6
CC1=CSC2=NC(=O)/C(=C/c3cc(C)n(-c4ccccc4C)c3C)C(=N)N12 | -0.1 | 15.0 | 0.0 | 68.3*
Cc1ccc2nc(-c3ccc(NC(=O)C4CCCN4S(C)(=O)=O)cc3)sc2c1 (centres undefined) | 0.2 | 13.7 | -0.9 | 49.5*
COc1cccc(OC)c1C(=O)Nc1sc2c(c1C#N)CCN(C(C)=O)C2 | 0.0 | 0.2 | 1.5 | 13.1
c1ccc(N2CCN(c3nc4ccccc4[nH]3)CC2)nc1 | 0.2 | -11.6 | -2.0 | -37.9
CC1(C)CC(N2CCCC2)=CC(=[N+]2CCCCCC2)C1 | 0.2 | 17.1 | -1.0 | 66.1*
O=C(NCCCN1CCOCC1)c1ccc([N+](=O)[O-])o1 | 0.1 | 14.3 | -1.1 | 9.6
